Reference: PubChem BioAssay AID463218 (Sanford-Burnham Center for Chemical Genomics, 2010)
Out of some 4,400 compounds screened, about 3,700 (84%) were called active.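 How the source made its calls: active means inhibition above about 39% in either of two replicate wells at 20 µM (limit read from the data); inactive means the rest.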 The set was probably picked from earlier hits. Only a sample is shown.

assay: growth inhibition of tim23-1 ts yeast, retest – luminescence, single concentration, confirmation (AID 463218);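 further: temperature-sensitive tim23-1 mutant grown at 25 °C; 0% = DMSO wells with yeast and 100% = medium wells without yeast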; details: S. cerevisiae tim23-1 growth, BacTiter-Glo luminescence, 24 h; at 20 µM; stronger effect = higher value

Structure (SMILES)	inhibition
Cc1ccc(-c2nc3ccccc3c(=O)n2-c2ccc(Br)cn2)cc1	53.6% (active)
COc1cccc(N2C(=O)NC(=O)/C(=C\c3ccc([N+](=O)[O-])s3)C2=O)c1	78.3% (active)
Cc1cc2ccccn2c1C(C[N+](=O)[O-])c1c(F)cccc1Cl (stereo not drawn)	58.5% (active)
